The values below come from PubChem BioAssay (EPA / NIEHS).

One assay concerns NCBI gene 100848466. Briefly: NVS_NR_bPR: NovaScreen (NVS) Nuclear Receptor Binding Assay for bovine Progextron Receptor (PR) (AID 2283343). Put shortly: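 Scintillation counts of bound radioligand were read 18 hours after chemical addition to membranes extracted from bovine uterus. Displacement was scored as loss of signal relative to DMSO controls. Screening began at 25 uM in duplicate.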

For assay [1], the target named is Estrogen receptor (Homo sapiens) (UniProt P03372). The assay is described as follows: OT_ER_ERaERa_1440: Odyssey Thera (OT) 24-hour HEK293T Protein-Complementation Assay for Estrogen Receptor-alpha/-alpha Homodimer (AID 2283349).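 Further: hits raise fluorescence above DMSO for agonists and antagonists alike.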 The method in brief: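 Cells (HEK293T) carrying the fragment-tagged ERα LBD (aa 310-547) pair are treated with chemical for 24 hours. Nuclear and/or cytoplasmic fluorescence is then quantified on a laser scanning cytometer. Activity is scored as signal gain against DMSO.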

Assay [2] has the same target. The assay is described as follows: OT_ER_ERaERa_0480: Odyssey Thera (OT) 8-hour HEK293T Protein-Complementation Assay for Estrogen Receptor-alpha/-alpha Homodimer (AID 2283351).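 Further: rise in fluorescence from reassembled reporter fragments on ERα LBD homodimer in nucleus or whole cell.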 The method in brief:
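HEK293T cells stably expressing a PCA pair of ER alpha LBD (residues 310-547) were dosed for 8 hours. The gain in fluorescence intensity, nuclear for agonists and whole-cell for antagonists, was measured by laser scanning cytometry against DMSO vehicle.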

Assay [3] deals with Estrogen receptor (Homo sapiens) + Estrogen receptor beta (Homo sapiens) (UniProt P03372+Q92731). Briefly: OT_ER_ERaERb_0480: Odyssey Thera (OT) 8-hour HEK293T Protein-Complementation Assay for Estrogen Receptor-alpha/-beta Heterodimer (AID 2283352). The method in brief: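 Increase in mean fluorescence intensity, measured by laser scanning plate cytometry, reported ER-alpha/ER-beta LBD complementation in HEK293T cells after 8 h chemical exposure. DMSO served as baseline; basal signal is low, punctate and cytoplasmic.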

Assay [4] has as its target bovine Gamma-Aminobutyric Acid Type A Receptor Agonist (GABAR Agonist), GABRA1 (gene 780973) (UniProt P08219). Briefly: NVS_LGIC_bGABAR_Agonist: NovaScreen (NVS) Ligand-Gated Ion Channel Assay for bovine Gamma-Aminobutyric Acid Type A Receptor Agonist (GABAR Agonist) (AID 2283338). The method in brief:
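Radioligand binding to bovine cerebellar membranes in agonist format, read by filter-based scintillation counting after 1 h. Primary screen in duplicate at 25 uM, with actives followed in concentration series. Gain of signal versus DMSO.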

Assay [5] deals with Voltage-gated inwardly rectifying potassium channel KCNH2 (Homo sapiens) (UniProt Q12809). Briefly: NVS_IC_hKhERGCh: NovaScreen (NVS) Ion Channel Assay for human Potassium Channel ERG (KhERGCh) (AID 2283333). Put shortly: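 Membranes from CHO cells expressing human ERG; displacement of radioligand measured by filtration and scintillation after 0.75 h. Single-concentration duplicate screen at 25 uM, then concentration-response for actives; DMSO baseline.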

The target in assay [6] is Glutamate receptor ionotropic, kainate 1 (Rattus norvegicus) (UniProt P22756). Briefly: NVS_IC_rKAR: NovaScreen (NVS) Ion Channel Assay for rat Kainic Acid Receptors (KAR) (AID 2283334; active means hit-call score of the fitted dose curve at least 0.9, where 1 is the maximum; inactive means score below 0.9). Put shortly:
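Rat forebrain membrane preparation incubated 1 h with radioligand and test chemical; bound signal read by filtration and scintillation. Single-concentration screen at 25 uM, then concentration series to 50 uM maximum.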

Assay [7] addresses Small conductance calcium-activated potassium channel protein 1 (Rattus norvegicus) (UniProt P70606). The assay is described as follows: NVS_IC_rKCaCh: NovaScreen (NVS) Ion Channel Assay for rat Potassium Channel, Ca2+ Act., VI (KCaCh) (AID 2283336). Put shortly: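 Filter-based scintillation counting of radioligand bound to rat forebrain membrane preparations, measured 1 h after compound addition. Primary screen used 25 uM in duplicate, with concentration-response follow-up; signal decrease relative to DMSO marks activity.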

Assay [8] has as its target Androgen Receptor/SRC-1 Co-activator, AR (gene 367) (UniProt P10275). The assay is described as follows: OT_AR_ARSRC1_0960: Odyssey Thera (OT) 16-hour HEK293T Protein-Complementation Assay for Androgen Receptor/SRC-1 Co-activator (AID 2283353).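 Further: actives raise the signal above DMSO so potency reflects increased AR and SRC-1 complex.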 The method in brief: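 Endpoint is gain-of-signal N/C fluorescence ratio in the 488 nm channel versus DMSO, from at least 400 cells per image, measured 16 h post-dosing. Cells: HEK293T stably carrying split-Venus AR/SRC-1 complementation constructs.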

The target of assay [9] is human Androgen Receptor (AR), AR (gene 367) (UniProt P10275). Briefly: NVS_NR_hAR: NovaScreen (NVS) Nuclear Receptor Binding Assay for human Androgen Receptor (AR) (AID 2283332). Put shortly:
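LnCAP cell-free extract; radioligand displacement read by scintillation counting after 20 h. Primary screen single concentration 25 uM in duplicate, actives then run as concentration series; loss-of-signal fitted relative to DMSO baseline.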

Assay [10] in a line: NVS_IC_rCaBTZCHL: NovaScreen (NVS) Ion Channel Assay for Calcium Channel, Type L, Benzothiazepine Site (CaBTZCHL) (AID 2283337). Put shortly: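 Rat cortical membrane preparation incubated 1.5 h with compound and benzothiazepine-site radioligand; loss of filter-bound counts versus DMSO marks displacement. Initial duplicate testing at 25 uM, actives followed up in concentration series.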

Assay [11] addresses bovine Estrogen Receptor (ER), ESR1 (gene 407238) (UniProt P49884). Briefly: NVS_NR_bER: NovaScreen (NVS) Nuclear Receptor Binding Assay for bovine Estrogen Receptor (ER) (AID 2283345).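 Further: actives lower the bound radioligand count which means they displace the ER ligand.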 The method in brief: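 Cell-free radioligand binding with bovine uterine membrane extracts, read 18 hours after dosing by scintillation counting. Loss of signal versus DMSO baseline indicates displacement. Primary screen run in duplicate at 25 uM, actives followed in concentration series.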

In assay [12] the target is chimpanzee Androgen Receptor (AR), AR (gene 747460) (UniProt O97775). The assay is described as follows: NVS_NR_cAR: NovaScreen (NVS) Nuclear Receptor Binding Assay for chimpanzee Androgen Receptor (AR) (AID 2283346).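 Further: radioligand displacement from AR measured by scintillation counting in a cell-free assay.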 Put shortly:
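Radioligand binding to chimpanzee AR expressed in Sf9/Sf21 cells, cell-free, measured 72 h after dosing by lysate-based scintillation counting. Loss of signal vs DMSO; initial duplicate screen at 25 uM, actives retested in concentration series.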

Assay [13] has as its target Estrogen receptor (Homo sapiens) (UniProt P03372). The assay is described as follows: NVS_NR_hER: NovaScreen (NVS) Nuclear Receptor Binding Assay for human Estrogen Receptor (ER) (AID 2283348). The method in brief: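 MCF7-derived receptor extract, radiolabelled ligand, competitive displacement. Read: scintillation counts at 18 h. DMSO = negative control/baseline. Primary 25 uM duplicate; follow-up concentration–response.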

The target in assay [14] is Bile acid receptor (Homo sapiens) (UniProt Q96RI1). Briefly: NVS_NR_hFXR_Antagonist: NovaScreen (NVS) Nuclear Receptor Binding Assay for human Farnesoid X Receptor Antagonism (FXR) (AID 2283350). Put shortly: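 Antagonist-format time-resolved FRET binding assay with extracted human receptor protein, read 1 hour after compound addition. Compounds first screened at 25 uM in duplicate, then actives tested in concentration series, with loss of signal relative to DMSO.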

Each structure is given as a SMILES string. Records with an inconclusive call do not appear. A structure can be active in one record and inactive in another. Activity calls are given as the source filed them. How the source made its calls, unless noted: active means hit-call score of the fitted dose curve at least 0.9, where 1 is the maximum; inconclusive means response in the unintended direction; inactive means score below 0.9.

Androgen Receptor/SRC-1 Co-activator, AR (gene 367), sequence (P10275 whole entry, looked up): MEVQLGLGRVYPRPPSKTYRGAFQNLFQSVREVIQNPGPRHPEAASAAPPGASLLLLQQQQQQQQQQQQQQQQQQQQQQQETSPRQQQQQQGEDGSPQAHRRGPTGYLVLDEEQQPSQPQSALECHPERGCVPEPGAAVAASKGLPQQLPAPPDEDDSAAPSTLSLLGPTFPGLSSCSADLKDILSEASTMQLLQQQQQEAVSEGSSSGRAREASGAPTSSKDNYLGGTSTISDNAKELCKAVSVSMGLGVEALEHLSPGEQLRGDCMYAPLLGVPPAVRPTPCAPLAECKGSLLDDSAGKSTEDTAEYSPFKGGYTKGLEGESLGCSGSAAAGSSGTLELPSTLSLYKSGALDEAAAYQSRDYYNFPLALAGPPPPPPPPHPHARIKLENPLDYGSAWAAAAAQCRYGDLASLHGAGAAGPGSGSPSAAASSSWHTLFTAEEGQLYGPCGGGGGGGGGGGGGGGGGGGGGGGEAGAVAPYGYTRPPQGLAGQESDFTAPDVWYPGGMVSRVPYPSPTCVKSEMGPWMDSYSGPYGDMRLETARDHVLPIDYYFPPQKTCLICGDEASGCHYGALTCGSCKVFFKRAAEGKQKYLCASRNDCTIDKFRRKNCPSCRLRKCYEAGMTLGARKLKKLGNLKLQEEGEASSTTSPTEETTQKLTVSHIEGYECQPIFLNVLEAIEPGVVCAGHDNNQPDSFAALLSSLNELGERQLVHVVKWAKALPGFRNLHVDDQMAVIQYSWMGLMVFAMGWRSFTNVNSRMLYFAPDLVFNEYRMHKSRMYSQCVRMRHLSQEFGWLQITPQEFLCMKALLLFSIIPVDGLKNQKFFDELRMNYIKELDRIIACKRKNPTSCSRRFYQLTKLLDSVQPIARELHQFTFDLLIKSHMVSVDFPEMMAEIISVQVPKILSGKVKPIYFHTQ
Estrogen receptor (Homo sapiens), sequence (P03372 whole entry, looked up, the tested form may be a part): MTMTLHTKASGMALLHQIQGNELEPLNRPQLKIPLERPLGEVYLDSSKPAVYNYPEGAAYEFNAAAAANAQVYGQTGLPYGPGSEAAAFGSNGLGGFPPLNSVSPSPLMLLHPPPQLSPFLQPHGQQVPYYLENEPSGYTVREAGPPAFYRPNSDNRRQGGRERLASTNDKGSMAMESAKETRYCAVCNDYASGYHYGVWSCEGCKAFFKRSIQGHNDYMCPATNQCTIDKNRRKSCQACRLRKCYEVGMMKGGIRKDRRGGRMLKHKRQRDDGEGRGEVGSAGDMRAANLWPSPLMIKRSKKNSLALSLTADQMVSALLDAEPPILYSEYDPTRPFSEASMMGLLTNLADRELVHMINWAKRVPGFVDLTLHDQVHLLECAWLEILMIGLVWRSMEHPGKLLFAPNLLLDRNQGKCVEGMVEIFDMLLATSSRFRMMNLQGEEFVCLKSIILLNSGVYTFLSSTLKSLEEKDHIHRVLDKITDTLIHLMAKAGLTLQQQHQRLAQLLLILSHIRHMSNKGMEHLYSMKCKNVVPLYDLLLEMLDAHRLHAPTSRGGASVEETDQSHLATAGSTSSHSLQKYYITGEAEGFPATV
Estrogen receptor (Homo sapiens) + Estrogen receptor beta (Homo sapiens), sequence (P03372 whole entry, looked up, the tested form may be a part): as above
Estrogen receptor (Homo sapiens) + Estrogen receptor beta (Homo sapiens), sequence (Q92731 whole entry, looked up, the tested form may be a part): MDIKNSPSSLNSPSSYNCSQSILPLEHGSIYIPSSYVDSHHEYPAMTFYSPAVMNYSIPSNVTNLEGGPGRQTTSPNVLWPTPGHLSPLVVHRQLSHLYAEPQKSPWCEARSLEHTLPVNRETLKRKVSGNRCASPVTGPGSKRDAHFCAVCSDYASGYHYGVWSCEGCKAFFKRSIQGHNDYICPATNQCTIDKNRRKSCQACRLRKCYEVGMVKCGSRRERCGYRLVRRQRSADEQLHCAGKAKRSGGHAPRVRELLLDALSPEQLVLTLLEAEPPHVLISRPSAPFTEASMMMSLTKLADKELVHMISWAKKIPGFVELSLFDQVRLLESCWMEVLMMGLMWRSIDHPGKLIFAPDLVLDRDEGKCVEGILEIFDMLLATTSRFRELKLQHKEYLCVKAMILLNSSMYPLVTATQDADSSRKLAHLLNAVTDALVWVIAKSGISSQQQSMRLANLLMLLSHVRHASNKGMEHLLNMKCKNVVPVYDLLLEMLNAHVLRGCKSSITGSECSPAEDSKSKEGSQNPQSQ
bovine Gamma-Aminobutyric Acid Type A Receptor Agonist (GABAR Agonist), GABRA1 (gene 780973), sequence (P08219 whole entry, looked up): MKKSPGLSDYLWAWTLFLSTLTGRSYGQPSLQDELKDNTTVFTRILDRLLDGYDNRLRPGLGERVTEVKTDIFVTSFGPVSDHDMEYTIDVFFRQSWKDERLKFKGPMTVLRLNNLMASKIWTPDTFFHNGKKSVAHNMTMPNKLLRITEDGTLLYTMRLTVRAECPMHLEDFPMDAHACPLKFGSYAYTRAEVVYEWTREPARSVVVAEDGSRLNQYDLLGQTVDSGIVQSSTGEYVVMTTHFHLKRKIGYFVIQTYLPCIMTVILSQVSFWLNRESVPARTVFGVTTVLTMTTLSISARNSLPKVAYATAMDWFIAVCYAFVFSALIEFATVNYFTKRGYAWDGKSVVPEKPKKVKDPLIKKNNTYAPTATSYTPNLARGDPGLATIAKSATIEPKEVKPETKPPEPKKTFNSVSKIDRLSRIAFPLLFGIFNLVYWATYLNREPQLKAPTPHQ
Glutamate receptor ionotropic, kainate 1 (Rattus norvegicus), sequence (P22756 whole entry, looked up): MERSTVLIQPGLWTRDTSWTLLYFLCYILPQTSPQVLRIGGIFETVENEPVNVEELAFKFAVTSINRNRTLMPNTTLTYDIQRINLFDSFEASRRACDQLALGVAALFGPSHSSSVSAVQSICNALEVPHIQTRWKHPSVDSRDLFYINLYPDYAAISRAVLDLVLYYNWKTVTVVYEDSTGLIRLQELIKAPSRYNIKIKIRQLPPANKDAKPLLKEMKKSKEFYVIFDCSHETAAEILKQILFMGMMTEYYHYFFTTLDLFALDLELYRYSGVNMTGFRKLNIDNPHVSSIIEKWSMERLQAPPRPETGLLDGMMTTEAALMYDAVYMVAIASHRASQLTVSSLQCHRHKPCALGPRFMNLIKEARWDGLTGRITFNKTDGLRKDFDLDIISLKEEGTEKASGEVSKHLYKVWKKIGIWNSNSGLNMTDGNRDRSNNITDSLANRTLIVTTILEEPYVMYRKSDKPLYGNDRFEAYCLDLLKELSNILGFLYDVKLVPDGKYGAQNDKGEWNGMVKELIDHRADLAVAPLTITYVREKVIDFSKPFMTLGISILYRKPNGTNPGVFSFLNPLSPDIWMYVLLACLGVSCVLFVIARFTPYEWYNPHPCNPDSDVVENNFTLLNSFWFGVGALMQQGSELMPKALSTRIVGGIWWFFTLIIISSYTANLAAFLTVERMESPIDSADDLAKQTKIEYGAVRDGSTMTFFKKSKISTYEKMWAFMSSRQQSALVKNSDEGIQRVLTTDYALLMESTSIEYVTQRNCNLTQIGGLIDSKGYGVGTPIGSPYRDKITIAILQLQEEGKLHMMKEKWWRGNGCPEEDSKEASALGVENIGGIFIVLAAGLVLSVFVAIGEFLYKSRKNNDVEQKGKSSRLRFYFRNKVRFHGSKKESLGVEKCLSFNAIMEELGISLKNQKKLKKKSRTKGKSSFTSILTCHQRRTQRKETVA
chimpanzee Androgen Receptor (AR), AR (gene 747460), sequence (O97775 whole entry, looked up): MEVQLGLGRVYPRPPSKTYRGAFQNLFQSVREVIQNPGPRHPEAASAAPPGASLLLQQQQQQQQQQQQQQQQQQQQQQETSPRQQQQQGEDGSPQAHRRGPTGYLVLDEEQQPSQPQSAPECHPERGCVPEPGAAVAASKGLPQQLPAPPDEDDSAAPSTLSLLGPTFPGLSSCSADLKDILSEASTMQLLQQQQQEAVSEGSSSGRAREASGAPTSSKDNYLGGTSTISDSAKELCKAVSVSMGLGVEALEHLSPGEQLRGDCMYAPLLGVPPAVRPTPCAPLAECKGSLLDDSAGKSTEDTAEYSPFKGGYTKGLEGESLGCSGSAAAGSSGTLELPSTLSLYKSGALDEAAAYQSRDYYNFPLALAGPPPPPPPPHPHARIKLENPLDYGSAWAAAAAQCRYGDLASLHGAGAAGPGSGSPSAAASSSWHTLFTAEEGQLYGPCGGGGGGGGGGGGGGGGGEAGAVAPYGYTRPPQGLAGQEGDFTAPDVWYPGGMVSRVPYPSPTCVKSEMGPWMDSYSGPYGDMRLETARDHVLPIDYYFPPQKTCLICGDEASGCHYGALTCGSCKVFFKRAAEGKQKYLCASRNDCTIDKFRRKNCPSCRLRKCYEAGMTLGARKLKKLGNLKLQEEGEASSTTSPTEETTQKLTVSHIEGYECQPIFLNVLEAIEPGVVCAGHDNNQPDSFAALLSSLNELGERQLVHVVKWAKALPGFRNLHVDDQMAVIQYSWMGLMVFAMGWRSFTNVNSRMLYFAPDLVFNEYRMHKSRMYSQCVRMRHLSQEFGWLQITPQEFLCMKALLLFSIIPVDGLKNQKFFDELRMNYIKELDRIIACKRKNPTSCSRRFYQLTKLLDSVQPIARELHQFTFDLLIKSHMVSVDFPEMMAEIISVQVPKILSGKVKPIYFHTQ

In the case of `Cn1cc[nH]c1=S`, the result (in the assay on NCBI gene 100848466; in assay [1]; in assay [2]; in assay [3]) was inactive.

In the case of `O=C1CN(N=Cc2ccc([N+](=O)[O-])o2)C(=O)N1`, the result in assay [4], in assay [1] and in assay [2] was inactive.

For `OC[C@H]1O[C@@](CO)(O[C@H]2O[C@H](CO)[C@@H](O)[C@H](O)[C@H]2O)[C@@H](O)[C@@H]1O`, the compound was called inactive in assay [5], in [6], in assay [1] and in assay [2].

For the compound `CC(=O)c1ccccc1`, the call in [4], in [1] and in [2] was inactive.

Consider `OCc1ccccc1`, for which the outcome in [7], in assay [1], in assay [2], in assay [3] and in assay [8] was inactive.

Take `CCCCCCOC(=O)CC(CC(=O)OCCCCCC)(OC(=O)CCC)C(=O)OCCCCCC`: the compound was called inactive in assay [4], in assay [1], in assay [2], in assay [3] and in [8].

For `C=CCc1cc(S(=O)(=O)c2ccc(O)c(CC=C)c2)ccc1O`, the half-maximal activity concentration (AC50) was 6.16 µM (active) in [9]; 19.1 µM (active) in [11]; 33.1 µM (active) in [12]; 12.5 µM (active) in assay [13]; 18.2 µM (active) in assay [14]; 69.1 µM (active) in assay [8]. Besides, the result (in [6]; in assay [10]; with NCBI gene 100848466; in [13]; in assay [1]; in assay [2]) was inactive. Further, the result in assay [3] was inactive.

For `NC(N)=O`, the compound was classed as inactive in assay [1], in assay [2] and in [3].

On to `CCOC(N)=O`, for which the result in assay [1] and in assay [2] was inactive.

With `OCCNCCO`, in assay [1], the AC50 is 11.9 µM (active). Besides, the compound was called inactive in assay [2].

Turning to `CCCCCCCC/C=C\CCCCCCCC(=O)OC[C@@H](O)[C@H]1OC[C@H](O)[C@H]1O`, the outcome in assay [1], in assay [2] and in assay [3] was inactive.

On to `CNC(C)=O`, for which the call in assay [1], in assay [2] and in assay [3] was inactive.

For `COCc1nnc(-c2ccc[n+]([O-])c2)n1-c1c(Cl)c(Cl)cc2[nH]c(=O)c(=O)[nH]c12`, the call in assay [1], in assay [2], in assay [3] and in assay [8] was inactive.

For the compound `O=C(NO)C1(NS(=O)(=O)c2ccc(Oc3ccc(F)cc3)cc2)CCOCC1`, the compound was classed as inactive in assay [1] and in assay [2].

Consider `O=C(O)c1cccc(C(=O)O)c1`, for which the compound was called inactive in assay [1] and in assay [2].

Consider `O=C(O)[C@H](O)[C@@H](O)C(=O)O`, for which the compound was called inactive in [1], in assay [2] and in [3].

Consider `Cn1c(=O)c2[nH]cnc2n(C)c1=O`, for which the outcome in assay [1] and in assay [2] was inactive.

For the compound `c1ccc2c(c1)-c1cccc3c1c-2cc1ccccc13`, the compound was classed as inactive in assay [12], in [1], in assay [2] and in [3].

In the case of `CC(C)c1nnc2ccc(-c3ocnc3-c3cc(F)ccc3F)cn12`, the result in assay [1], in assay [2] and in assay [3] was inactive.

In the case of `Cc1ccc(S(=O)(=O)NC(=O)NN2CCCCCC2)cc1`, the compound was called inactive in [1], in assay [2] and in assay [3].

With `OCCOCCOCCO`, the call in assay [1], in assay [2], in assay [3] and in assay [8] was inactive.

In the case of `CCCOc1ccc(S(=O)(=O)N2CCN(CC)CC2)cc1-c1nc2c(CC)n(Cc3ccccn3)nc2c(=O)[nH]1`, the compound was called inactive in [1], in assay [2] and in assay [3].

Take `CCc1cccc(CC)c1N`: the AC50 in assay [13] is 10 µM (active). Further, the outcome in [1], in [2], in assay [3] and in assay [8] was inactive.

Take `CC(C)CC(C)O` (configuration not stated): the result in assay [1], in assay [2] and in [3] was inactive.

As for `CCCCOC(=O)c1ccccc1`, the outcome in assay [1], in assay [2] and in assay [8] was inactive.

For `CCOc1ccc2[nH]cc(C(=O)NCc3ccccc3)c(=O)c2n1`, the outcome in assay [1], in assay [2] and in assay [3] was inactive.

With `Nc1ccn([C@@H]2O[C@H](CO)[C@@H](O)[C@@H]2O)c(=O)n1`, in [13], the AC50 is 22.5 µM (active). Further, the call in [1] and in [2] was inactive.

Regarding `NNC(=O)c1ccncc1`, the outcome in [13], in assay [1], in [2] and in assay [3] was inactive.

For `C[C@@H](Oc1ccc(CNC(=O)c2cccnc2Oc2ccc3c(c2)OCO3)c(F)c1)C(=O)O`, the outcome in [1], in assay [2] and in [3] was inactive.

In the case of `CCCc1ccccc1`, the call in [1], in assay [2] and in assay [3] was inactive.

For the compound `CC(C)CCCCCCOC(=O)C1CCCCC1C(=O)OCCCCCCC(C)C` (configuration not stated), the compound was called inactive in assay [1], in [2] and in assay [3].

On to `O=C(O)CO`, for which the result in [1] and in assay [2] was inactive.

As for `NC(=O)NN=Cc1ccc([N+](=O)[O-])o1`, the compound was classed as inactive in assay [1], in assay [2] and in [3].

On to `CCCCCOC(C)=O`, for which the result in [1] and in assay [2] was inactive.

`NC(=O)N(O)[C@@H]1COc2cc(OCc3ccccc3)ccc21`: the result in assay [1], in assay [2] and in assay [3] was inactive.

For the compound `c1ccc2cc3ccccc3cc2c1`, the call in assay [1], in assay [2] and in assay [3] was inactive.

In the case of `OC(CCl)CCl`, the outcome in assay [1], in assay [2] and in assay [3] was inactive.

With `c1ccc2ncccc2c1`, the result in assay [1] and in assay [2] was inactive.

`CCCCCCCCCCCCCCO`: the outcome in [1], in [2] and in [3] was inactive.

`CC[C@H](C)C(=O)O[C@H]1C[C@H](O)C=C2C=C[C@H](C)[C@H](CC[C@@H](O)C[C@@H](O)CC(=O)O)[C@H]21`: the result in [1], in assay [2] and in assay [3] was inactive.

In the case of `C=CN1CCCC1=O`, the call in assay [1] and in assay [2] was inactive.

For the compound `CCCC(CCC)C(=O)O`, the call in assay [13], in assay [1] and in assay [2] was inactive.

`O=S1(=O)CCCO1`: the compound was classed as inactive in assay [1], in [2] and in assay [3].

As usually defined, the AC50 is the concentration giving half of the maximal activity seen.
